From PubChem BioAssay (Tox21) come the findings set out here.

Records with an inconclusive call do not appear. Active and inactive are the calls of the source. Unless noted, calls come from the whole dose curve; as a rule, active = well fitted curve in the direction sought with a large enough effect in the repeat runs; inconclusive = weak or mixed curves; inactive = no such curve, though single readings can be large; an effect the other way counts as inactive or inconclusive.

A short description of test [1]: qHTS assay for small molecule agonists of the p53 signaling pathway (AID 651631; calls by dose curve; note: nearly all actives have a fitted effect of over 15% in size). The method in brief:
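Quantitative high-throughput format: 4,000 p53RE-bla HCT-116 cells/well, 5 h pre-incubation, 16 h compound exposure at 37 °C, 2 h room-temperature substrate step, fluorescence intensity measured.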
A general note: qHTS replaces the single test concentration by a dilution series.

Test [2] is described as follows: qHTS assay for small molecules that induce genotoxicity in human embryonic kidney cells expressing luciferase-tagged ATAD5 (AID 651632). Note: nearly all actives have a fitted effect of over 15% in size. The method in brief: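 Cells were seeded at 2,000 per well, dosed with compound, and incubated 16 hr at 37C in 5% CO2. Luciferase activity was then quantified after a 30 min room-temperature incubation with Amplite.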
Test [3] is described as follows: qHTS assay for small molecule agonists of the p53 signaling pathway - cell viability (AID 651633; calls by dose curve;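 note: p53RE-bla HCT reporter cells with a stable beta-lactamase p53 reporter; series mostly up to about 83 µM; nearly all actives have a fitted effect of over 30% in size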). The gist of the method:
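Viability counter-read: CellTiter-Glo luminescence (30 min, room temperature) in the same p53RE-bla plates. These plates had been exposed to compounds for 16 h at 37 C.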

A short description of test [4]: qHTS assay for small molecules that induce genotoxicity in human embryonic kidney cells expressing luciferase-tagged ATAD5 - cell viability (AID 651634; calls by dose curve; note: nearly all actives have a fitted effect of over 25% in size). The gist of the method: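 Cells (HEK293T, luciferase-tagged ATAD5) are seeded at 2,000 per well, dosed with compound or DMSO vehicle, and incubated 15.5 hr at 37C and 5% CO2. CellTiter-Fluor is added for 30 min before fluorescence is measured.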

The nature of test [5]: qHTS assay for small molecule disruptors of the mitochondrial membrane potential - cell viability (AID 720634; calls by dose curve;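 note: human HepG2 liver cancer cells; series mostly up to about 83 µM; nearly all actives have a fitted effect of over 20% in size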). The method in brief:
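Cytotoxicity was measured by ATP quantitation in HepG2 wells that had first been treated with compound for 1 hr and stained with m-MPI dye; CellTiter-Glo incubation was 30 min at room temperature.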

The nature of test [6]: qHTS assay for small molecule disruptors of the mitochondrial membrane potential (AID 720635). Note: potency is the fitted concentration of half-maximal effect. The gist of the method: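 Mitochondrial membrane potential tracked with Mito-MPS dye, red aggregates (ex 540/em 590 nm) against green monomers (ex 490/em 535 nm). Compound treatment 1 hr at 37C, dye 30 min in HepG2.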
Test [7] in a line: qHTS assay to test for compound auto fluorescence at 590 nm (red) in HepG2 cells (AID 720674). The gist of the method:
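We screened compounds on adherent HepG2 cells, incubating them for an hour at 37 C in 5% CO2 before reading emission at 590 nm under 540 nm excitation; values reflect equivalence to Rose Bengal sodium fluorescence.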

Test [8] in a line: qHTS assay to test for compound auto fluorescence at 535 nm (green) in HepG2 cells (AID 720675).
Test [9] is described as follows: qHTS assay to test for compound auto fluorescence at 460 nm (blue) in HEK293 cells (AID 720678). The gist of the method: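 Blue read-out at excitation 405 nm and emission 460 nm follows overnight compound exposure of HEK293 cells at 37C in 5% CO2. Activity is given as auto fluorescence equivalency to triamterene.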
Test [10] is described as follows: qHTS assay to test for compound auto fluorescence at 590 nm (red) in HEK293 cells (AID 720679). The method in brief: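 Red channel, Ex/Em 540/590nm; signal expressed as equivalency to Rose Bengal sodium. HEK293, 2,000 cells/well, 10% dialyzed FBS; 23 nL compound pinned after 4-5 hr attachment; overnight 37C/5% CO2 before reading.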

As to `COCCCN`, the outcome in test [1], in test [2], in test [3], in test [7], in [8] and in [9] was inactive. Also, in test [10], the outcome was inactive. Besides, the Potency entry in [4], in test [5] and in test [6] was “inactive” throughout.
Turning to `CCOCCOCCOCCO`, the molecule was classed as inactive in test [1], in [2], in [3], in test [7], in test [8] and in test [9]. For the same molecule, the molecule was called inactive in test [10]. Further, the Potency result in test [4] and in test [5] was “inactive” throughout.
As to `CN1C(=O)CC[C@H]1c1cccnc1`, the molecule was called inactive in test [1], in [2], in [3], in [7], in [8] and in [9]. Moreover, the result in test [10] was inactive. The Potency entry in [4] and in test [5] was “inactive” throughout.
As to `CC(=O)CCC=C(C)C`, the molecule was called inactive in test [1], in test [2], in [3], in test [7], in [8] and in [9]. Further, the molecule was called inactive in test [10]. Moreover, the Potency result in test [4] and in test [5] was “inactive” each time.
For `OCc1cccc(Oc2ccccc2)c1`, the result in [1], in test [2], in test [3], in [7], in test [8] and in [9] was inactive. Besides, in test [10], the molecule was called inactive. Moreover, the Potency entry in [4] and in test [5] was “inactive” each time.
In the case of `CCNC(=S)NCC`, the call in test [1], in [2], in test [3], in test [7], in test [8] and in test [9] was inactive. Besides, the molecule was called inactive in test [10]. Also, the Potency result in test [4], in test [5] and in test [6] was “inactive” in each case.
As for `C=C(C)C(=O)OCC(C)C`, the outcome in [1], in test [2], in [3], in test [9] and in test [10] was inactive. In addition, the Potency result in test [4], in [5] and in [6] was “inactive” throughout.
Turning to `COc1ccc(OC)cc1`, the call in test [1], in test [2], in [3], in [7], in test [9] and in [10] was inactive. The Potency result in test [4], in test [5] and in [6] was “inactive” each time.
Consider `NC(=S)NNC(N)=S`, for which the molecule was classed as inactive in test [1], in [2], in test [3], in test [8], in test [9] and in test [10]. In addition, the Potency result in test [4], in test [5] and in test [6] was “inactive” throughout.
For the molecule `COC(=O)c1cccnc1`, the molecule was classed as inactive in [1], in test [2], in test [3], in [7], in [9] and in test [10]. In addition, the Potency result in [4] and in test [5] was “inactive” each time.
On to `C=CC[N+](C)(C)CC=C`, for which the call in test [1], in test [2], in test [3], in [7], in [8] and in test [9] was inactive. The molecule was called inactive in [10]. Also, the Potency entry in [4] and in test [5] was “inactive” in each case.
For `CNC(=S)N(C)C`, the molecule was called inactive in [1], in test [2], in test [3], in test [7], in test [8] and in test [9]. The result in [10] was inactive. The Potency result in test [4] and in [5] was “inactive” throughout.
As for `O=C(O)c1ccccc1C(=O)O`, the result in test [2], in [3], in test [7], in [8], in [9] and in [10] was inactive. For the same molecule, the Potency result in [4], in test [5] and in [6] was “inactive” throughout.
Consider `CN(C)c1ccc(O)c2c1C[C@H]1C[C@H]3[C@H](N(C)C)C(=O)C(C(N)=O)=C(O)[C@@]3(O)C(=O)C1=C2O`, for which the molecule was classed as inactive in [2], in test [3], in test [7], in test [8], in [9] and in test [10]. Moreover, the Potency entry in test [4] and in test [5] was “inactive” in each case.
On to `CCCCCCO`, for which the molecule was classed as inactive in test [2], in [3], in test [7], in test [9] and in test [10]. Moreover, the Potency entry in [4], in [5] and in test [6] was “inactive” each time.
For `CCCCCCCO`, the result in test [2], in [3], in [8], in [9] and in [10] was inactive. The Potency entry in [4], in [5] and in test [6] was “inactive” throughout.
For the molecule `O=C(O)Cn1c(=O)n(Cc2ccc(Br)cc2F)c(=O)c2ccc(Cl)cc21`, the molecule was called inactive in [1], in [2], in test [3], in test [9] and in test [10]. The Potency result in [5] was “inactive”.
Consider `O=C1c2ccccc2CCc2ccccc21`, for which the molecule was called inactive in test [2], in test [3], in test [7], in [9] and in test [10]. Also, the Potency result in test [4] and in [5] was “inactive” each time. The Potency in test [6] was 31.3 µM (active).
Turning to `CC1(C)OC[C@@H]2O[C@@]3(C(=O)O)OC(C)(C)O[C@H]3[C@@H]2O1`, the outcome in [2], in test [3], in test [7], in test [9] and in test [10] was inactive. Moreover, the Potency entry in test [4], in test [5] and in test [6] was “inactive” throughout.
Consider `OCc1ccccc1`, for which the call in test [2], in test [3], in test [9] and in test [10] was inactive. Moreover, the Potency result in [4], in test [5] and in test [6] was “inactive” each time.
For the molecule `CCOC(=O)c1ccc(N)cc1`, the molecule was classed as inactive in test [2], in test [3], in test [8], in test [9] and in test [10]. The Potency entry in test [4], in test [5] and in [6] was “inactive” throughout.
With `CC(=O)OCc1ccccc1`, the outcome in test [2], in test [3], in [7], in test [9] and in test [10] was inactive. Further, the Potency entry in [4], in test [5] and in [6] was “inactive” each time.
As to `COC(=O)CCCC(=O)OC`, the result in [1], in test [2], in [3], in [7], in test [9] and in [10] was inactive. Further, the Potency result in test [4] was “inactive”.
With `O=c1[nH]cnc2[nH]ncc12`, the call in test [2], in [3], in test [7], in [8], in test [9] and in [10] was inactive. Besides, the Potency entry in test [4] and in test [5] was “inactive” each time.
As for `CCCOC(=O)c1ccccc1`, the molecule was called inactive in [2], in [3], in test [8], in [9] and in test [10]. The Potency result in test [4], in test [5] and in [6] was “inactive” throughout.
Regarding `Cc1ccc2ncccc2c1`, the molecule was classed as inactive in test [1], in test [2], in test [3], in test [8], in test [9] and in test [10]. The Potency result in [4] and in test [5] was “inactive” in each case.
Regarding `NCCNCCN`, the molecule was called inactive in [1], in [2], in test [3], in test [8], in test [9] and in test [10]. In test [4], the Potency result was “inactive”.
